The whole screen tested about 39,000 compounds, of which about 3,300 (8.5%) were called active. Only a selection was taken, and actives are over-represented in it overall.

This experiment deals with HepG2. In words: cytotoxicity call (relative viability < 0.9). Particulars: 10 µM.
For the compound `C=CC[C@H](CC(=O)N(CCO)Cc1ccccc1)C(=O)N[C@H](COC(=O)[C@@H](CC=C)CC(=O)OC(C)(C)C)Cc1c[nH]c2ccccc12`, the cytotoxicity call was “inactive”.

Turning to `Cc1cccc(S(=O)(=O)N2C[C@@H](O)COC[C@@H]3O[C@@H](CC(=O)NCCCN4CCOCC4)CC[C@H]32)c1`, the cytotoxicity call was “inactive”.

On to `COc1cc(/C=C/C(=O)NCCCNC(=O)/C=C/c2cc(OC)c(OC)c(OC)c2)cc(OC)c1OC`, for which the cytotoxicity call was “inactive”.

With `COc1ccc(CN(C)C[C@@H]2Oc3ccc(NS(=O)(=O)c4c(C)noc4C)cc3CC(=O)N([C@H](C)CO)C[C@@H]2C)cc1`, the cytotoxicity call is “inactive”.

With `Nc1nc(Cl)nc2c1ncn2[C@@H]1O[C@H](CO)[C@@H](O)[C@H]1O`, the cytotoxicity call was “inactive”.

On to `C[C@@H]1CN([C@@H](C)CO)C(=O)c2cc(NC(=O)Nc3ccccc3)ccc2O[C@@H](C)CCCCO[C@@H]1CN(C)Cc1ccc(C(F)(F)F)cc1`, for which the cytotoxicity call is “active”.

For `C[C@H](CO)N1C[C@H](C)[C@H](CN(C)CC2CCCCC2)OCCCC[C@H](C)Oc2ccc(NC(=O)Nc3ccccc3)cc2C1=O`, the cytotoxicity call was “active”.

`O=C(Cc1cccs1)N1c2ccccc2Sc2ccccc21`: the cytotoxicity call is “active”.

As to `C[C@@H]1CCCCO[C@H](CN(C)C(=O)Nc2cccc3ccccc23)[C@@H](C)CN([C@@H](C)CO)C(=O)c2cc(NS(C)(=O)=O)ccc2O1`, the cytotoxicity call is “inactive”.

Take `C[C@H](CO)N1C[C@H](C)[C@H](CN(C)C(=O)NC2CCCCC2)OCCCC[C@H](C)Oc2ccc(NC(=O)CCC(F)(F)F)cc2C1=O`: the cytotoxicity call was “inactive”.

Turning to `C[C@@H]1CCCCO[C@@H](CN(C)S(=O)(=O)c2cccs2)[C@@H](C)CN([C@H](C)CO)C(=O)c2cc(NC(=O)CCC(F)(F)F)ccc2O1`, the cytotoxicity call was “inactive”.

Regarding `COC(=O)[C@@H](Cc1ccccc1)N[C@H](/C=C/C1CC1)[C@@H](O)CCn1cc(-c2ccc(C(=O)NO)cc2)nn1`, the cytotoxicity call was “active”.

With `C[C@H]1CCCCO[C@H](CN(C)C(=O)Nc2ccc3c(c2)OCO3)[C@@H](C)CN([C@@H](C)CO)C(=O)c2cc(NC(=O)Nc3cccc4ccccc34)ccc2O1`, the cytotoxicity call was “inactive”.

In the case of `CC(C)CNC(=O)C(=O)NC(C)C`, the cytotoxicity call was “inactive”.

On to `C[C@H](CO)N1C[C@H](C)[C@H](CN(C)S(C)(=O)=O)Oc2ccc(NC(=O)Cn3cnnn3)cc2CC1=O`, for which the cytotoxicity call is “inactive”.

As to `Cn1c(=O)c2[nH]c(-[n+]3ccc(C(=O)O)cc3)nc2n(C)c1=O`, the cytotoxicity call is “active”.

Regarding `C[C@H](CO)N1C[C@H](C)[C@@H](CN(C)Cc2ccc(C(F)(F)F)cc2)Oc2c(NC(=O)Nc3ccc4c(c3)OCO4)cccc2C1=O`, the cytotoxicity call is “inactive”.

With `Nc1nnc(-c2ccno2)o1`, the cytotoxicity call was “inactive”.

As for `C[C@@H]1CN([C@@H](C)CO)C(=O)Cc2cc(NC(=O)Nc3ccc(C(F)(F)F)cc3)ccc2O[C@H]1CN(C)Cc1ccc(-c2ccccc2)cc1`, the cytotoxicity call was “active”.

In the case of `C[C@H]1CN([C@@H](C)CO)C(=O)c2cc(-c3cncnc3)cnc2O[C@H]1CN(C)C(=O)CN1CCOCC1`, the cytotoxicity call was “inactive”.

As to `C[C@@H]1CCCCO[C@H](CN(C)S(=O)(=O)c2cccs2)[C@H](C)CN([C@@H](C)CO)C(=O)c2cc(NC(=O)Nc3ccc(C(F)(F)F)cc3)ccc2O1`, the cytotoxicity call is “active”.

On to `C[C@@H]1CN([C@@H](C)CO)C(=O)c2cc(NS(=O)(=O)c3ccc(Cl)cc3)ccc2O[C@@H](C)CCCCO[C@@H]1CN(C)Cc1ccccc1`, for which the cytotoxicity call is “active”.

`CCCn1c(=O)c(C)cn2nc(N)nc12`: the cytotoxicity call was “inactive”.

With `COc1ccc2cc3[n+](cc2c1OC)CCc1cc2c(cc1-3)OCO2.[Cl-]`, the cytotoxicity call is “active”.

Take `CC(C)NC(=O)Nc1ccc2c(c1)C(=O)N([C@@H](C)CO)C[C@@H](C)[C@@H](CN(C)C(=O)Nc1ccccc1)OCCCC[C@H](C)O2`: the cytotoxicity call was “inactive”.

As for `COc1ccc(NC(=O)N(C)C[C@H]2Oc3ccc(NS(=O)(=O)c4cn(C)cn4)cc3CC(=O)N([C@@H](C)CO)C[C@H]2C)cc1`, the cytotoxicity call was “inactive”.

Take `COc1cccc(NC(=O)N(C)C[C@@H]2Oc3cc(C#Cc4ccncc4)ccc3S(=O)(=O)N([C@@H](C)CO)C[C@H]2C)c1`: the cytotoxicity call is “active”.

Regarding `C[C@H]1CN([C@@H](C)CO)C(=O)c2cc(NS(=O)(=O)c3ccccc3)ccc2O[C@@H]1CN(C)Cc1ccc(-c2ccccc2)cc1`, the cytotoxicity call is “inactive”.

Turning to `C[C@@H]1CCCCO[C@H](CN(C)C(=O)c2ccccc2)[C@@H](C)CN([C@@H](C)CO)C(=O)c2cc(NC(=O)Cc3ccccc3)ccc2O1`, the cytotoxicity call was “inactive”.

In the case of `COc1ccccc1CNS(C)(=O)=O`, the cytotoxicity call was “inactive”.

Regarding `C[C@H]1CCCCO[C@@H](CN(C)C(=O)Nc2cccc3ccccc23)[C@@H](C)CN([C@@H](C)CO)C(=O)c2cc(NS(=O)(=O)c3ccccc3)ccc2O1`, the cytotoxicity call is “inactive”.

`C[C@@H]1CN([C@@H](C)CO)C(=O)c2cc(NC(=O)C3CCCCC3)ccc2O[C@@H](C)CCCCO[C@H]1CN(C)C(=O)C1CCCCC1`: the cytotoxicity call was “inactive”.

Regarding `CCS(=O)(=O)Nc1ccc2c(c1)C(=O)N(C)[C@@H]1CC[C@H](CC(=O)N[C@H]3CCN(Cc4ccccc4)C3)O[C@H]1CO2`, the cytotoxicity call was “inactive”.

On to `C[C@@H]1CCCCO[C@H](CN(C)C(=O)Nc2cccc3ccccc23)[C@@H](C)CN([C@H](C)CO)C(=O)c2cc(NC(=O)C3CCCCC3)ccc2O1`, for which the cytotoxicity call is “inactive”.

Turning to `C[C@@H]1CN([C@@H](C)CO)C(=O)CCCn2cc(nn2)CO[C@H]1CN(C)C(=O)Nc1ccc2c(c1)OCCO2`, the cytotoxicity call was “inactive”.

Take `C[C@@H]1CN([C@H](C)CO)C(=O)c2cc(NC(=O)Nc3ccccc3)ccc2O[C@H]1CN(C)Cc1ccc(-c2ccccc2)cc1`: the cytotoxicity call is “active”.

With `C[C@@H]1CCCCO[C@@H](CN(C)Cc2ccccc2)[C@H](C)CN([C@H](C)CO)C(=O)c2cc(NC(=O)C3CCCCC3)ccc2O1`, the cytotoxicity call was “inactive”.

For `C[C@@H]1CCCCO[C@H](CN(C)C(=O)Nc2ccc(C(F)(F)F)cc2)[C@@H](C)CN([C@@H](C)CO)C(=O)c2cc(NC(=O)Nc3ccccc3)ccc2O1`, the cytotoxicity call was “active”.

Take `Cc1noc(C)c1NC(=O)Nc1ccc2c(c1)C(=O)N([C@@H](C)CO)C[C@@H](C)[C@@H](CN(C)Cc1ccncc1)OCCCC[C@H](C)O2`: the cytotoxicity call was “inactive”.

Take `C[C@H]1CN([C@@H](C)CO)C(=O)c2cc(NS(=O)(=O)c3ccc(F)cc3)ccc2O[C@@H]1CN(C)CC1CC1`: the cytotoxicity call was “inactive”.

For the compound `CS(=O)(=O)N1CC[C@]2(COCc3cnc(N4CCOCC4)nc32)C1`, the cytotoxicity call is “inactive”.

For `C[C@H]1CN([C@@H](C)CO)C(=O)c2ccccc2-c2ccccc2CO[C@H]1CN(C)C(=O)Nc1cccc(C(F)(F)F)c1`, the cytotoxicity call was “inactive”.

Take `CCC(=O)NCc1nccc(N(C)C)n1`: the cytotoxicity call is “inactive”.

Turning to `C[C@@H]1CN([C@H](C)CO)C(=O)c2cc(NC(=O)c3ccccc3)ccc2O[C@@H](C)CCCCO[C@@H]1CN(C)Cc1ccncc1`, the cytotoxicity call was “inactive”.

Consider `O=C(CN1CCOCC1)N[C@@H]1CC[C@@H](CCNC(=O)Nc2cc(F)ccc2F)O[C@@H]1CO`, for which the cytotoxicity call is “inactive”.

As to `Cc1cc(C(=O)Nc2cccc3c2O[C@H](CN(C)C(=O)Nc2c(C)noc2C)[C@H](C)CN([C@H](C)CO)C3=O)n(C)n1`, the cytotoxicity call was “inactive”.

Consider `O=C(C[C@@H]1C[C@H]2c3cc(NC(=O)c4ccc5c(c4)OCO5)ccc3O[C@H]2[C@@H](CO)O1)NCc1ccccn1`, for which the cytotoxicity call was “inactive”.

For `C[C@@H]1CCCCO[C@H](CN(C)C(=O)Nc2ccccc2)[C@@H](C)CN([C@H](C)CO)C(=O)c2cc(NC(=O)CCC(F)(F)F)ccc2O1`, the cytotoxicity call was “inactive”.

With `C[C@@H]1CCCCO[C@@H](CN(C)S(=O)(=O)c2ccc(Cl)cc2)[C@@H](C)CN([C@@H](C)CO)C(=O)c2cc(NS(=O)(=O)c3ccc(Cl)cc3)ccc2O1`, the cytotoxicity call is “inactive”.

Regarding `C[C@@H]1CCCCO[C@@H](CN(C)Cc2ccc(Cl)c(Cl)c2)[C@H](C)CN([C@@H](C)CO)C(=O)c2cc(NS(=O)(=O)c3cccs3)ccc2O1`, the cytotoxicity call is “inactive”.

For `Cc1ccc(S(=O)(=O)Nc2ccc3c(c2)C(=O)N([C@H](C)CO)C[C@H](C)[C@@H](CN(C)Cc2ccc(C(F)(F)F)cc2)OCCCC[C@H](C)O3)cc1`, the cytotoxicity call was “active”.

Turning to `COc1ccc(S(=O)(=O)N(C)C[C@@H]2Oc3cc(-c4ccccc4OC)ccc3S(=O)(=O)N([C@@H](C)CO)C[C@@H]2C)cc1`, the cytotoxicity call was “inactive”.

As to `O=C(CSc1nnc[nH]1)C1CC1`, the cytotoxicity call is “inactive”.

As for `O=C(O)c1ccc(-n2nc(-c3ccccc3O)nc2-c2ccccc2O)cc1`, the cytotoxicity call is “active”.

For `C[C@H]1CN([C@@H](C)CO)C(=O)Cc2cc(NC(=O)Nc3ccc(C#N)cc3)ccc2O[C@H]1CN(C)S(=O)(=O)c1ccc(Oc2ccccc2)cc1`, the cytotoxicity call is “inactive”.

Regarding `COc1cc(C=CC(=O)O)cc(OC)c1O`, the cytotoxicity call was “inactive”.

Take `COc1cc2c(cc1-c1coc3c4c(ccc3c1=O)OC(C)(C)CC4)OCO2`: the cytotoxicity call was “inactive”.

With `O=C(Nc1ccc(-c2nc3ccc(NC(=O)c4ccc(NC(=O)c5cccc6ccccc56)cc4)cc3[nH]2)cc1)c1ccc(NC(=O)c2cccc3ccccc23)cc1`, the cytotoxicity call is “inactive”.

As to `C[C@H](CO)N1C[C@H](C)[C@@H](CN(C)Cc2ccc3c(c2)OCO3)OCCCC[C@H](C)Oc2ccc(NC(=O)C3CCCCC3)cc2C1=O`, the cytotoxicity call is “inactive”.

With `C[C@@H]1CCCCO[C@H](CN(C)C(=O)Nc2ccc(C(F)(F)F)cc2)[C@@H](C)CN([C@@H](C)CO)C(=O)c2cc(NS(=O)(=O)c3ccc(F)cc3)ccc2O1`, the cytotoxicity call was “inactive”.

For `O=C(O)CCCCCCC(=O)Nc1ccc([C@H]2O[C@@H](CSc3nc(-c4ccccc4)c(-c4ccccc4)o3)C[C@H](c3ccc([N+](=O)[O-])cc3)O2)cc1`, the cytotoxicity call is “inactive”.

Turning to `CNCCC(Oc1ccccc1C)c1ccccc1.Cl` (centres undefined), the cytotoxicity call is “inactive”.

For `C[C@@H]1CCCCO[C@H](CN(C)Cc2ccc(Cl)c(Cl)c2)[C@@H](C)CN([C@@H](C)CO)C(=O)c2cc(NC(=O)Nc3ccc(F)cc3)ccc2O1`, the cytotoxicity call is “active”.

As to `C[C@H](CO)N1C[C@H](C)[C@H](CN(C)Cc2ccc(C(F)(F)F)cc2)Oc2c(NC(=O)C3CCCCC3)cccc2C1=O`, the cytotoxicity call is “inactive”.

As to `CC(C)N1C[C@H](C)[C@@H](CN(C)Cc2ccccc2Cl)Oc2c(NC(=O)c3ccncc3)cccc2C1=O`, the cytotoxicity call is “inactive”.

Consider `C[C@@H]1CN([C@H](C)CO)C(=O)c2cc(C#CC3(O)CCCC3)cnc2O[C@@H]1CN(C)S(C)(=O)=O`, for which the cytotoxicity call is “inactive”.

For the compound `C[C@@H]1CCCCO[C@H](CN(C)C(=O)Nc2ccc3c(c2)OCO3)[C@H](C)CN([C@@H](C)CO)C(=O)c2cc(NS(=O)(=O)c3cccs3)ccc2O1`, the cytotoxicity call was “inactive”.

Regarding `O=C(CCCCCCC(=O)Nc1ccc([C@@H]2O[C@H](CSc3nc(-c4ccccc4)c(-c4ccccc4)o3)C[C@H](c3ccccc3)O2)cc1)NO`, the cytotoxicity call was “inactive”.

Regarding `O=S1(=O)CC[C@H](N2CCOCC2)C1`, the cytotoxicity call was “inactive”.

`CC(C)CC#Cc1ccc2c(c1)O[C@H](CN(C)C(=O)Cc1ccncc1)[C@H](C)CN([C@@H](C)CO)S2(=O)=O`: the cytotoxicity call is “inactive”.

`Cc1cc(C(=O)Nc2cccc3c2O[C@H](CN(C)Cc2ccc(C(=O)O)cc2)[C@H](C)CN([C@@H](C)CO)C3=O)n(C)n1`: the cytotoxicity call was “inactive”.

For the compound `Nc1ccccc1CO`, the cytotoxicity call was “active”.

As for `Cc1noc(C)c1NC(=O)Nc1ccc2c(c1)CC(=O)N([C@@H](C)CO)C[C@H](C)[C@@H](CN(C)S(=O)(=O)c1cccs1)O2`, the cytotoxicity call was “inactive”.

`COc1ccc(S(=O)(=O)Nc2ccc3c(c2)C(=O)N([C@H](C)CO)C[C@@H](C)[C@@H](CN(C)CC2CCCCC2)OCCCC[C@H](C)O3)cc1`: the cytotoxicity call was “inactive”.

With `CCCSc1nc(N[C@@H]2C[C@H]2c2ccc(F)c(F)c2)c2nnn([C@@H]3C[C@H](OCCO)[C@@H](O)[C@H]3O)c2n1`, the cytotoxicity call was “inactive”.

For `Cc1ccc(S[C@]2(C(=O)NCCN3CCOCC3)CC(=O)N(Cc3cc(C(F)(F)F)cc(C(F)(F)F)c3)[C@@H]2c2ccc(CO)cc2I)cc1`, the cytotoxicity call was “inactive”.

Consider `CC(=O)NCCCC[C@@H]1NC(=O)[C@@H]2C[C@H](C(=O)NCCCCN(C)C)[C@H](c3cccc(OCCO)c3)N2C1=O`, for which the cytotoxicity call is “inactive”.

Turning to `Cc1ccc(S(=O)(=O)Nc2ccc3c(c2)C(=O)N([C@H](C)CO)C[C@@H](C)[C@H](CN(C)C(=O)NC2CCCCC2)OCCCC[C@H](C)O3)cc1`, the cytotoxicity call was “inactive”.

Consider `COc1ccc2c3c([nH]c2c1)[C@@H](CO)N(CC1CCCCC1)C[C@]13CCN(CC1)C(=O)Nc1cccc(c1)F`, for which the cytotoxicity call is “inactive”.
